Bioassay records (PubChem)
PI4K2A block: qHTS for small molecular inhibitors of PI4K2A. Phosphatidylinositol 4-kinase type 2-alpha (Homo sapiens), Q9BTU6. purified PI4K2A, ADP-Glo luminescence, 1 h; stronger effect = lower value. activity change, negative = inhibition, % at 76.9 µM. 0.13% of 420,000 active. AID 1346378, 2018; in the data active = activity change below about -50%; inconclusive = mostly about -30% to -49%;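 also: -100% = wells without enzyme as full effect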
Target sequence (Q9BTU6 whole entry, looked up): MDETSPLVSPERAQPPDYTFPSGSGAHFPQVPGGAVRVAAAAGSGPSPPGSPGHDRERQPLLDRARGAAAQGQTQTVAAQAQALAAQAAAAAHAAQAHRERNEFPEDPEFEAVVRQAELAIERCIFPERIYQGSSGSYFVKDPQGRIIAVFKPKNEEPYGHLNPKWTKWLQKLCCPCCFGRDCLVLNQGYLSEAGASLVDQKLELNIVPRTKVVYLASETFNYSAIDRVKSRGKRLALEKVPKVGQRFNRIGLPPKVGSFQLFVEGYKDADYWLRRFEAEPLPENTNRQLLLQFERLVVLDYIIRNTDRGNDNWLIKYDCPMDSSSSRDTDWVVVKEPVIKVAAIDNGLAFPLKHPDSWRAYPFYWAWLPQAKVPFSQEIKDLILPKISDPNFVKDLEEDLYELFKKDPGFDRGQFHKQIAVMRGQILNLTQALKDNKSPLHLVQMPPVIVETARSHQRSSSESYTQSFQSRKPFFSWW
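Compounds are screened against recombinant PI4K2A using PI as substrate and ATP, the latter dispensed at 300 microM. Reactions run one hour at ambient temperature before ADP-Glo detection; full inhibition defined by wells lacking enzyme.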
LDHA block: qHTS assay for inhibitors of human lactate dehydrogenase | AID 1347041, 2019 | activity change, % (values are at about 110 or 230 µM) | 0.15% of 480,000 active | L-lactate dehydrogenase A chain (Homo sapiens), P00338 | purified LDHA, NADH/diaphorase-resazurin fluorescence; stronger effect = lower value; in the data active = activity change below about -30%; inconclusive = mostly about -25% to -30%;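 also: plate controls were DMSO wells for no effect and wells without enzyme for full effect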
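Enzyme activity of human lactate dehydrogenase 5 (2 nM; 0.06 mM NADH, 0.2 mM pyruvate, 5 min, RT) is measured via a resazurin/diaphorase fluorescence readout of residual NADH.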
D3 antag: qHTS of D3 Dopamine Receptor Antagonist: qHTS | D3R cells, DiscoveRx beta-arrestin luminescence, antagonist mode; stronger effect = lower value | max response, negative = inhibition, % | AID 652054, 2013 | 2.5% of 360,000 active; in the data active = max response below about -50%; inconclusive = no clear call, values can overlap the other calls; also: % is scaled to controls: 0 for no effect and ±100 for the full control effect
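Cells plated overnight at 1500 cells/well, then exposed to library compounds with dopamine controls for 90 minutes at 37 degrees C. DiscoveRx reagent added for 30–60 minutes at room temperature; luminescence read, quantitative HTS format.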
PI5P4K alpha inh: qHTS for Inhibitors of phosphatidylinositol 5-phosphate 4-kinase (PI5P4K); Phosphatidylinositol 5-phosphate 4-kinase type-2 alpha (Homo sapiens), P48426; PI5P4Kalpha enzyme, ADP-Glo luminescence, 60 min; stronger effect = lower value; max response, %; 1.2% of 330,000 active; active = max response of -50% or lower; inconclusive = between -30% and -50%; inactive = -30% or higher; also: value at the top dose of about 77 µM; % is scaled to controls: 0 for no effect and ±100 for the full control effect
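Single end-point luminescence (ADP-Glo) quantified ADP from PI5P4Kalpha turnover; ATP 5 microM final, 1 h at RT, 0.1% CHAPS and 0.28 mM EGTA in HEPES pH 7.4.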
D3 ag: qHTS of D3 Dopamine Receptor Agonist: qHTS | D(3) dopamine receptor (Homo sapiens), P35462 | D3R DiscoveRx beta-arrestin cells, luminescence, 90 min | max activation, % | 0.58% of 410,000 active; in the data active = max activation above about 30%; also: 0% is about no effect
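Agonist-mode cell screen: cells plated at 1500/well and incubated overnight at 37 °C, then exposed to library compounds for 90 min at 37 °C. Detection reagent was added for 30–60 min at room temperature, and luminescence was read.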
Starred values were filed as active, the others as inactive; ? = inconclusive; / = no result given; ! = not active in a repeat. Hits are enriched below; roughly 3.3% of the tested compounds scored in any of these assays.

SMILES | PI4K2A block | LDHA block | D3 antag | PI5P4K alpha inh | D3 ag
CCOc1ccc(CN2CCN(Cc3cccc4c3OCO4)CC2CCO)cc1 (configuration not stated) | 2 | 0 | -61* | 0 | -19
Cc1ccc(/C=C2\NC(=S)NC2=O)cc1[N+](=O)[O-] | 1 | -10 | 5 | 2 | -4
Cc1nc(SCC(=O)NCC2COc3ccccc3O2)c2c(C)c(C)sc2n1 (configuration not stated) | -2 | -5 | -26 | 5 | 93*
Cn1c(C(=O)NCCN2CCOCC2)cc2c(=O)n(C)c3ccccc3c21 | 7 | -1 | -1 | 0 | 3
O=C(CSc1ccc2c(c1)OCCCO2)c1ccc(NC(=O)c2ccccc2)cc1 | / | 7 | / | / | /
Nc1nc(NCc2ccccc2)nc(NCc2ccccc2)c1[N+](=O)[O-] | -1 | -6 | 7 | -3 | 32*
CCSc1nnc(-c2ccc(S(=O)(=O)NCc3cccs3)cc2)o1 | 2 | -13 | -66* | / | 6
c1ccc(COc2cccc(-c3cc4nc(NCCc5ccncc5)ccn4n3)c2)cc1 | -4 | 0 | 77 | 0 | 88*
Cc1ccccc1CSc1nc2nc[nH]c2c(=O)[nH]1 | / | -8 | / | / | /
CCN(Cc1ccccc1)Cc1c(F)cccc1F | 0 | -13 | -13 | / | -12
O=C(CCN1CCN(Cc2ccccc2)CC1)NNC(=O)Nc1cccc([N+](=O)[O-])c1 | 3 | -3 | -50* | 3 | -17
Cc1nn(CC(=O)NCCCN2CCC(Cc3ccccc3)CC2)c(=O)c2cc(-c3ccccc3)nn12 | -2 | -5 | -88* | 2 | 3
Cc1ccccc1C(=O)N1[C@@H](C(C)C)COc2cc(Br)ccc2S1(=O)=O | 3 | 1 | 15 | -1 | 35*
COc1cc(S(=O)(=O)N2CCOCC2)ccc1NC(=O)COC(=O)CC12CC3CC(CC(C3)C1)C2 | -3 | 3 | -53* | 14 | -6
Clc1cccc(OCCN2CCCC2)c1 | 1 | -6 | -73* | 2 | -11
COC(=O)c1cc(Cc2ccccc2)ccc1O | / | 6 | / | / | /
CCN1CCN(C(=S)c2ccc(Cl)cc2)CC1 | -21 | -6 | -69* | ? | -2
CC(=O)c1cccc(NC(=O)Cn2c(=O)c3c(ncn3CC(C)C)n(Cc3ccccc3)c2=O)c1 | / | -2 | / | / | /
CN1CCC(=C2c3ccccc3CCc3cccnc32)CC1 | -2 | / | / | / | -25
O=C(C[n+]1ccc2ccccc2c1)c1ccc2ccc3ccccc3c2c1 | 4 | -1 | -78* | 4 | -15
O=c1nc(NCc2ccco2)sc2ncccc12 | -6 | 2 | -10 | / | 5
CC(C)CNC(=O)C(=O)NCCC1CCCCN1S(=O)(=O)c1cccs1 (configuration not stated) | -7 | -3 | 5 | 7 | -2
Cc1ccc(CNC(=O)CN2C(=O)CN(C(=O)NCc3ccc(F)cc3)c3ccccc32)cc1 | / | 3 | / | / | /
Cc1ccccc1NC(=O)/C(C#N)=C/c1ccc(-c2ccc(Cl)c(C(=O)O)c2)o1 | -3 | -1 | -66* | -29 | -15
COc1cccc(-c2nc(CSc3nc(C)cc(=O)[nH]3)c(C)o2)c1OC | / | -4 | / | / | /
SMILES | PI4K2A block | LDHA block | D3 antag | PI5P4K alpha inh | D3 ag
Cc1ccc(Cl)c(OCCN2CCc3ccccc3C2)c1 | 2 | -3 | -60* | 0 | 7
c1ccc(CCCNCC2COc3ccccc3O2)cc1 (configuration not stated) | -1 | -3 | ? | 0 | 17
COC(=O)c1ccsc1NC(=O)CS(=O)(=O)c1ccccc1 | 0 | -5 | -102* | -8 | -15
O=C(CCN1CCN(c2ccccc2)CC1)c1ccc(Cl)cc1 | 20 | -3 | -70* | 2 | -3
CCc1ccccc1NC(=O)N(C)Cc1nc(-c2ccccc2C)oc1C | / | 4 | / | / | /
O=[N+]([O-])c1cc(CN2CCN(c3cccc(C(F)(F)F)c3)CC2)c2cccnc2c1O | -12 | 16 | -106* | -68* | -27
C/C(=N\NC(=O)c1cccc2ccccc12)c1ccccn1 | -1 | -2 | -93* | 1 | -33
CN1C(=O)Cc2cc(-c3csc(-c4cccc(F)c4)n3)ccc21 | / | 2 | / | / | /
COc1ccc(-n2c(SC)nc(O)c(Cc3ccccc3)c2=O)cc1 | 5 | -4 | 11 | / | 0
CC(C)c1ccccc1OCC(O)CN1CCN(S(=O)(=O)c2ccc([N+](=O)[O-])cc2)CC1 (configuration not stated) | 6 | -10 | -55* | 11 | -18
O=C(CCN1CCN(c2ccccc2)CC1)NNC(=O)c1ccccc1 | 2 | 0 | -54* | 1 | 8
O=C(c1ccccc1Br)N1CCN(c2ccccn2)CC1 | 1 | -7 | -11 | 1 | 33*
CCCCN1CCN(C2=Nc3ccccc3Sc3ccccc32)CC1 | -4 | / | / | / | /
c1csc(-c2nc3ccccn3c2NC2CCCCC2)c1 | 2 | -4 | 1 | -4 | 2
CC(=O)Oc1ccc(C(=O)Nc2ccccc2C(=O)N2CCCCC2)cc1 | -1 | -2 | -57* | -7 | -11
Cc1ccc2c(Cn3nnc(-c4cccc(Cl)c4)n3)cc(=O)oc2c1 | / | -3 | / | / | /
O=C(NNC(=O)c1cccc(-n2cccc2)c1)c1ccc(F)cc1 | -14 | -5 | -23 | -68* | -3
CN1CCN(CCCNC(=O)c2ccc(NC(=O)C3=CSCCO3)cc2)CC1 | -3 | -3 | 0 | -2 | 3
O=C(Nc1ccc(F)c(F)c1F)c1ccccc1-c1ccccc1 | / | 7 | / | / | /
CC(C)(C)OC(=O)N1CCC(NC(=O)c2[nH]cnc2C(=O)Nc2cccc(Cl)c2)CC1 | 5 | -1 | 0 | -3 | 66*
CC(C)=CCC[C@H](C)C[C@@H]1Cc2[nH]c(=S)[nH]c(=O)c2[C@@H](c2ccc(F)cc2)O1 | 0 | -2 | -55* | -11 | -3
C=CCNC(=S)NNC(=O)c1cccn(Cc2ccc(Cl)cc2Cl)c1=O | 2 | -2 | -73* | -1 | -12
O=C(Cc1noc(C(=O)NC2CCCC2)n1)Nc1cccc2ncccc12 | / | 13 | / | / | /
CN(CCO)c1nc(-c2cccnc2)nc2ccccc12 | / | 10 | / | / | /
C/C=C/Cn1c(SCCc2ccccc2)nc2c1c(=O)[nH]c(=O)n2C | / | 3 | / | / | /
O=C(C1CCN(c2ncnc3c2nc2n3CCCCC2)CC1)N1CCN(c2ccccc2F)CC1 | 3 | -5 | 22 | 0 | 62*!
CS(=O)(=O)c1ccc(NC(=O)COc2ccccc2C(=O)Nc2ccccc2)cc1 | / | -2 | / | / | /
